Pf Dd2 inh – P. falciparum Dd2 growth inhibitors, primary screen, SYBR Green fluorescence, single dose replicates; activity change, % at 10 µM; AID 1159554, 2015; 72 h; stronger effect = lower value; 2.3% of 94,000 active; in the data active = activity change below about -80%; inconclusive = no clear call, values can overlap the other calls
C diff growth – C. difficile growth inhibitors, primary screen, HTS | Clostridium difficile clinical isolate growth, OD600, 24 h; stronger effect = lower value | growth activity, negative = inhibition, % at 16 µg/mL (by protocol) | 0.25% of 86,000 active | AID 1259249, 2017;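 active = mean growth activity at or below -80% and every replicate also at or below -80%; inconclusive = mean at or below -80% but some replicate above -80%; inactive = mean growth activity above -80%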;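 note: 0% = DMSO wells and -100% = levofloxacin 16 µg/mL wells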
T cruzi growth-1 – T. cruzi intracellular proliferation inhibitors, primary screen, cell-based, beta-gal Tulahuen parasites, NIH3T3 host, luminescence; T. cruzi beta-gal in NIH3T3, GalScreen luminescence, 90 h; 5.9% of 77,000 active; inhibition, % at 8.34 µM; AID 624255, 2012;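 active = mean inhibition above about 93%, with at least 55% of replicates each passing it, limit read from the data, passing the limit was not always enough; inconclusive = only one of those two conditions holds; inactive = neither condition holds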
T cruzi growth-2 – T. cruzi intracellular proliferation inhibitors, confirmation, cell-based, NIH3T3 host, beta-gal parasite, luminescence, cherry-pick | shares compounds with T cruzi growth-1 | T. cruzi beta-gal in NIH3T3, GalScreen luminescence, 90 h | inhibition, % at 8.35 µM | 72% of 5,600 active;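 active = mean replicate inhibition above about 95% and at least 55% of replicates individually reaching it, limit read from the data; inconclusive = only one of the two criteria is met; inactive = neither criterion is met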
T cruzi growth-3 – inhibitors of intracellular T. cruzi replication, confirmation, NIH3T3 host cells, beta-gal parasites, cherry-pick, set 2; 21% of 5,600 active; inhibition, % at 2.09 µM; T. cruzi beta-gal in NIH3T3, GalScreen luminescence, 90 h; shares compounds with T cruzi growth-1;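 active = mean inhibition above about 95%, with at least 55% of replicates also reaching it, limit read from the data; inconclusive = meets just one of the two conditions; inactive = meets neither condition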;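 note: plate controls were neutral control median for no effect and positive control median for full effect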
3T3 cytotox – cytotoxicity in mouse NIH/3T3 fibroblasts, confirmation, cytotoxicity control for T. cruzi proliferation inhibitor project, cell-based, cherry-pick, single point; shares compounds with T cruzi growth-1; NIH/3T3 viability, CellTiter-Glo ATP luminescence, 90 h; cytotoxicity (signal decrease), % at 8.35 µM; 14% of 5,600 active;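 active = mean signal decrease across replicates above about 35% based on untreated-well scatter, with enough replicates individually passing, limit read from the data; inconclusive = no rule stated though some were filed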;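 note: 0% = median of neutral control wells and 100% = median of positive control wells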
3T3 cytotox 2 – NIH/3T3 fibroblast cytotoxicity, confirmation, cytotoxicity control, cell-based, cherry-pick, single point, set 2; shares compounds with T cruzi growth-1; NIH/3T3 viability, CellTiter-Glo ATP luminescence, 90 h; inhibition, % at 24.9 µM; 56% of 5,600 active;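 active = mean loss of cell viability signal at or above a set limit, and enough replicates individually reaching it; inconclusive = meets only the mean limit or only the replicate share; inactive = meets neither condition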;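 note: 0% = median of neutral control wells and 100% = median of positive control wells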
* = called active by the depositor; ? = inconclusive; . = no result given. Most compounds without a hit are left out; they make up all but 6.7% or so of the library.

SMILES	Pf Dd2 inh	C diff growth	T cruzi growth-1	T cruzi growth-2	T cruzi growth-3	3T3 cytotox	3T3 cytotox 2
C[C@@H]1CN([C@H](C)CO)C(=O)c2cccc(NC(=O)CCCCCC(=O)Nc3ccccc3N)c2O[C@H]1CN(C)C(=O)Nc1ccccc1	-58.6	0.9	.	.	.	.	.
C[C@@H]1CN([C@H](C)CO)S(=O)(=O)c2ccc(C#C[C@@H](C)O)cc2O[C@H]1CN(C)Cc1ccncc1	-35.5	-0.5	104.3*	95.5*	35.8	15.2	14.3
CO[C@H]1CN(C)C(=O)c2cc(NS(=O)(=O)c3ccc(C)cc3)ccc2OC[C@H](C)N(C)C[C@@H]1C	17.3	-2.3	1.5	.	.	.	.
OC[C@@H]1[C@@H](c2ccc(C#Cc3ccccc3F)cc2)[C@@H]2CN(CC3CCOCC3)CCCCN12	-7.1	-12.4	72.2	.	.	.	.
COC(=O)[C@H]1[C@H](CO)[C@H]2Cn3c(ccc(/C=C/c4ccccc4)c3=O)[C@H]2N1CC1CCCCC1	-13.1	17.8	67.2	.	.	.	.
C[C@H]1CN([C@@H](C)CO)C(=O)c2cccc(NS(=O)(=O)c3cccs3)c2O[C@@H]1CN(C)Cc1ccc(C(=O)Nc2ccccc2N)cc1	-40.4	4.3	.	.	.	.	.
C[C@@H]1CN([C@H](C)CO)S(=O)(=O)c2ccc(C#CCC3CCCC3)cc2O[C@H]1CN(C)C(=O)CN(C)C	-65.0	1.5	113.3	.	.	.	.
CCc1cnc(N2[C@H](C#N)[C@@H](c3ccc(-c4cccc(F)c4)cc3)[C@H]2CO)s1	-7.0	14.6	108.8*	110.3*	80.9	26.7	37.2
CO[C@H](CN(C)C(=O)Nc1ccc(C(F)(F)F)cc1)[C@@H](C)CN(Cc1ccccc1Cl)[C@H](C)CO	-44.9	.	97.7*	103.4*	68.8	45.1*	103.1*
C[C@@H]1CCCCO[C@@H](CN(C)C(=O)Nc2ccc3c(c2)OCO3)[C@@H](C)CN([C@@H](C)CO)C(=O)c2cc(NC(=O)CCCN(C)C)ccc2O1	-3.3	-2.1	.	.	.	.	.
C[C@@H]1CN([C@@H](C)CO)C(=O)c2ccccc2-c2ccccc2CO[C@@H]1CN(C)Cc1ccc2c(c1)OCO2	-59.5	-4.3	78.5	.	.	.	.
CC(C)CC#Cc1ccc2c(c1)O[C@@H](CN(C)Cc1ccccc1)[C@H](C)CN([C@@H](C)CO)S2(=O)=O	-55.6	12.5	124.6*	105.6*	?	48.7*	104.1*
C[C@H]1CN([C@@H](C)CO)C(=O)c2cccc(NC(=O)Nc3ccc(F)cc3)c2O[C@H]1CN(C)S(=O)(=O)c1cccs1	4.1	4.1	-126.7	.	.	.	.
O=C(c1ccncc1)N1CC(=O)N2[C@@H](CO)[C@H](c3ccc(-c4ccccc4F)cc3)[C@@H]2C1	-17.2	3.3	.	.	.	.	.
C[C@@H]1CN([C@@H](C)CO)S(=O)(=O)c2ccc(Br)cc2O[C@H]1CN(C)Cc1ccccc1	-14.6	24.6	99.4*	92.0	84.8	31.8	104.5*
COCC(=O)Nc1ccc2c(c1)C(=O)N(C)C[C@@H](OC)[C@@H](C)CN(C(=O)c1ccccc1F)[C@H](C)CO2	-45.6	.	-31.5	.	.	.	.
COc1ccc(NC(=O)Nc2ccc3c(c2)C(=O)N([C@H](C)CO)C[C@H](C)[C@@H](CN(C)S(=O)(=O)c2ccc(C)cc2)OCCCC[C@@H](C)O3)cc1	-66.0	.	-57.2	.	.	.	.
C[C@@H]1CN([C@H](C)CO)C(=O)Cc2cc(NS(=O)(=O)c3cn(C)cn3)ccc2O[C@H]1CN(C)C	13.5	5.0	3.0	.	.	.	.
C[C@@H]1CCCCO[C@H](CN(C)Cc2ccncc2)[C@H](C)CN([C@@H](C)CO)C(=O)c2cc(NC(=O)Nc3cccc4ccccc34)ccc2O1	-19.1	-8.0	74.1	.	.	.	.
CN1C(=O)c2cc(NC(=O)c3cccc(F)c3)ccc2OC[C@@H]2O[C@H](CC(=O)NCc3ccccc3)CC[C@H]21	-32.9	2.1	-17.1	.	.	.	.
O=C(C[C@@H]1CC[C@@H](NC(=O)CC2CC2)[C@@H](CO)O1)NCc1ccc(Cl)cc1	7.5	.	-35.6	.	.	.	.
COc1cccc(S(=O)(=O)Nc2ccc3c(c2)C(=O)N(C)C[C@@H](OC)[C@@H](C)CN(Cc2ccccc2F)[C@@H](C)CO3)c1	-32.6	.	.	.	.	.	.
N#C[C@@H]1[C@H](c2ccc(C#Cc3ccccc3F)cc2)[C@@H](CO)N1C(=O)C1CCC1	-35.6	-11.1	?	88.6	88.9	11.1	102.2*
CCCC#Cc1ccc([C@H]2[C@H]3CN(CC4CC4)CCCCN3[C@H]2CO)cc1	-34.4	-1.4	48.0	.	.	.	.
CCc1cnc(N2[C@@H](C#N)[C@@H](c3ccc(-c4cccc(F)c4)cc3)[C@@H]2CO)s1	0.8	15.0	108.2*	100.9*	105.7*	29.3	60.0*
SMILES	Pf Dd2 inh	C diff growth	T cruzi growth-1	T cruzi growth-2	T cruzi growth-3	3T3 cytotox	3T3 cytotox 2
CC(C)NC(=O)N(C)C[C@H]1Oc2ncc(C#CC3CCCCC3)cc2C(=O)N([C@H](C)CO)C[C@H]1C	-6.5	-7.0	-36.8	.	.	.	.
C[C@@H]1CCCCO[C@@H](CN(C)C(=O)CCC(F)(F)F)[C@@H](C)CN([C@H](C)CO)C(=O)c2cc(NC(=O)c3ccncc3)ccc2O1	11.0	1.6	25.1	.	.	.	.
COc1cccc(NC(=O)N(C)C[C@@H]2Oc3ncc(C#Cc4ccccc4)cc3C(=O)N([C@@H](C)CO)C[C@H]2C)c1	-36.6	-6.2	117.7*	111.0*	102.7*	6.3	3.0
C[C@H](CO)N1C[C@H](C)[C@H](CN(C)Cc2ccc(C(F)(F)F)cc2)OCCCC[C@H](C)Oc2ccc(NC(=O)Nc3ccc4c(c3)OCO4)cc2C1=O	22.4	.	79.3	.	.	.	.
C[C@H]1CN([C@@H](C)CO)C(=O)c2cc(NS(=O)(=O)c3ccc(Cl)cc3)ccc2O[C@@H]1CN(C)S(=O)(=O)c1ccc(F)cc1	-26.5	1.7	64.9	.	.	.	.
O=C(C[C@H]1CC[C@@H]2[C@H](COC[C@H](O)CN2C(=O)Nc2cccc(Cl)c2)O1)N1CCCCC1	1.7	30.9	-62.3	.	.	.	.
CCC(=O)NC[C@H]1[C@H](c2ccc(-c3ccccc3)cc2)[C@H](CO)N1C(=O)C1CC1	3.9	-3.9	74.1	.	.	.	.
COc1cccc(-c2ccc3c(c2)O[C@H](CN(C)C(=O)C2CC2)[C@H](C)CN([C@@H](C)CO)S3(=O)=O)c1	9.9	.	101.5*	82.4	42.7	18.0	68.5*
O=C(C[C@@H]1CC[C@H](NC(=O)CC2CC2)[C@H](CO)O1)NCc1ccc(Cl)cc1	-9.8	.	-55.8	.	.	.	.

High-throughput results: PubChem BioAssay, Broad Institute
